Only some compounds are listed: those with a hit (about 18% of all), similar ones and a draw of the others.
VDR inhibitor: blocks the human vitamin D receptor | P11473 | VDR-SRC2-3 peptide fluorescence polarization, 2 h | Potency, µM, without a hit: max response, negative = inhibition, most hits filed as inhibitors | hit rate 0.93% among 400,000
Target sequence (P11473 whole entry, looked up): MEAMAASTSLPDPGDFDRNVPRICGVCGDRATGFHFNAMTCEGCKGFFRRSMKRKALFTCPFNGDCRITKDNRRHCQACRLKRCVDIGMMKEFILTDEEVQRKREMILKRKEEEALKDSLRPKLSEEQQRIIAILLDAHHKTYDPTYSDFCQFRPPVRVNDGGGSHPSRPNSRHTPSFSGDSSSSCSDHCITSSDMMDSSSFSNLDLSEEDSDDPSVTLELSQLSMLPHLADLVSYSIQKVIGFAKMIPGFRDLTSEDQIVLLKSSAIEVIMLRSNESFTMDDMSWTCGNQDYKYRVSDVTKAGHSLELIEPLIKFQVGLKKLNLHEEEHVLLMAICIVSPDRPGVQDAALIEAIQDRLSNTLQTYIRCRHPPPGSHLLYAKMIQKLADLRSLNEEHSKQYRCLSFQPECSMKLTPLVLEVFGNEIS
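Inhibition of the VDR/SRC2-3 peptide interaction is quantified by fluorescence polarization. Compounds (23 nl, pintool) incubate with the reagents for 2 hours at ambient room temperature.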
TDP1 cell noCPT: qHTS for Inhibitors of human tyrosyl-DNA phosphodiesterase 1 (TDP1): qHTS in cells in absence of CPT; Potency, µM (series often up to 46.2 µM), inactives show top-dose activity change, negative = growth inhibition, most hits filed as inhibitors; hit rate 15% among 420,000; DT40 Tdp1-/- hTDP1 cells, no CPT, ATP luminescence, 48 h; AID 686978, 2013; note: nearly all actives have a fitted effect of over 55% in size
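Growth of hTDP1-complemented DT40 Tdp1-knockout cells is measured by ATP luminescence after at least 48 hr compound exposure at 37 °C, with DMSO substituting for the 20 nM CPT used in the parallel screen.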
KAT2A inh: inhibitors of human GCN5L2 histone acetyltransferase | Q92830 | GCN5L2 HAT assay, ThioGlo1 CoA-SH fluorescence | Potency, µM (top dose mostly 58.9 µM), for inactives: top-dose activity change, negative = inhibition, most hits filed as inhibitors | hit rate 0.21% among 390,000
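Free CoA generated was detected with ThioGlo1 (50uM) fluorescence at Ex340nm/Em540nm, read immediately and after 20 min at room temperature. Enzyme, 20 nM in HEPES pH 7.5 buffer, saw compounds 15 min before adding 75uM H3(1-25) peptide and 70uM acetyl-CoA.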
PLK1 PBD block: PLK1 (human) polo-box domain binding inhibition | P53350 | Plk1 PBD binding of FITC phosphopeptide, fluorescence polarization | Potency, µM, for inactives: max response, negative = inhibition, hits mostly inhibitors | hit rate 2.8% among 360,000 | AID 720504; note: series mostly up to about 57 µM; nearly all actives have a fitted effect of over 65% in size
TDP1 inh: inhibitors of human tyrosyl-DNA phosphodiesterase TDP1 | recombinant TDP1, AlphaScreen DNA substrate cleavage | Potency, µM (top dose mostly 130 µM), for inactives: top-dose activity change, negative = inhibition, actives largely listed as inhibitors | hit rate 0.28% among 350,000 | AID 485290; note: nearly all actives have a fitted effect of over 40% in size
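Recombinant E. coli-expressed Tdp1 (1 nM) preincubated with compound 15 min at RT, then 5'-biotin/3'-phosphotyrosine-FITC DNA substrate (15 nM) added for 5 min. AlphaScreen beads (10 ug/ml) added, 10 min RT; tyrosine-FITC cleavage read as signal loss.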
TDP1 cell CPT: DT40-hTDP1 cell growth loss with CPT; chicken DT40 Tdp1-/-;hTDP1 cells + 20 nM CPT, ATP luminescence, 48 h; AID 686979; Potency, µM (top dose mostly 46.2 µM), without a hit: at the highest dose activity change, negative = growth inhibition, usual class: inhibitors; hit rate 12% among 420,000; note: nearly all actives have a fitted effect of over 55% in size
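Chicken DT40 Tdp1-/- cells stably complemented with human TDP1 were seeded at 400 cells/well in medium containing 20 nM camptothecin, exposed to pin-transferred compounds, and grown at 37 °C for at least 48 hr. Viability was read as ATP luminescence.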
* hit, by the source's call; u = inconclusive; x = no result given; [ ] = dose if it differs, or a comment. Calls come from the whole dose curve; as a rule, active = well fitted curve in the direction sought with a large enough effect; inconclusive = small, poorly fitted or top-dose-only effect, or another doubt; inactive = no such curve, though single readings can be large; an effect the other way counts as inactive or inconclusive. % is set by controls: 0 for no effect and ±100 for the full control effect; potency is the fitted concentration of half-maximal effect.

SMILES | VDR inhibitor | TDP1 cell noCPT | KAT2A inh | PLK1 PBD block | TDP1 inh | TDP1 cell CPT
O=c1[nH][nH]c2c1[C@H](C1CCCC1)O[C@H](CCc1ccccc1)C2 | x | 18µM* | x | -25% | x | 21µM*
O=C(CSc1nnc(SCc2ccccc2)s1)N/N=C/C=C/c1ccccc1[N+](=O)[O-] | -1% | 16µM* | -7% | -16% | 3% | u
CSCCC(NC(=O)c1ccco1)C(=O)N1CC=C(c2ccccc2)CC1 (centres undefined) | -3% | u | 0% | -9% | 4% | u
COc1ccc(CNC(=O)CCc2nc(-c3ccc(C)cc3)no2)c(OC)c1 | 9% | u | -2% | x | 8% | u
Clc1ccc(-c2cc3nc(NCc4cccc(Cl)c4)ccn3n2)cc1 | x | 26µM* | x | -25% | x | u
COc1ccc(CN2C(=O)NC3(CCCCCC3)C2=O)cc1F | -12% | 15µM* | -3% | 3.4µM* | 6% | 16µM*
CCOC(=O)C1=C(C)N(C)C(=O)NC1c1cccc([N+](=O)[O-])c1 (centres undefined) | -11% | 0% | x | 1% | x | -29%
Cc1ccc(NC(=O)C2CCCN2S(=O)(=O)c2cccc3cccnc23)cc1C (centres undefined) | -9% | 21µM* | -1% | x | -1% | u
Cc1ccc(OCC(=O)N(Cc2ccco2)Cc2ccco2)cc1 | 15% | 16µM* | -6% | x | 7% | u
CCOc1ccc(S(=O)(=O)N(C)c2ccc(OCC(=O)NCc3ccc(C(=O)OC)cc3)cc2)cc1 | -10% | -54% | -10% | -3% | 11% | -3%
CC1=NN(Cc2ccccc2)C(=O)C1C(c1ccncc1)C(C#N)C#N (centres undefined) | -7% | u | -9% | u | 7% | u
CC(C)(O)C#Cc1ccc(CN2CCc3nnc(CCNC(=O)c4ccco4)n3CC2)cc1 | x | -11% | x | x | x | 2%[9.04 µM]
COc1ccccc1C(=O)NCC1(c2ccccc2)CCCC1 | 0% | u | -7% | 4% | -5% | 16µM*
OCCN1CCN(c2cc(-c3ccc4ccccc4c3)nc3ccnn23)CC1 | x | u | x | -4% | x | 18µM*
O=C(O)c1nn2cc(CCO)cnc2c1Cl | -9% | -24% | -3% | -1% | u | -4%
Cc1ccc2oc(=O)c(-c3nc(-c4cccs4)no3)cc2c1 | 4% | -3% | -9% | x | 3% | -22%
CC(C)(C)C1CCc2c(sc(NC(=O)Cn3nnc(-c4cccc(C(F)(F)F)c4)n3)c2C#N)C1 (centres undefined) | -2% | -1% | -8% | x | 2% | -2%
COc1cccc(CNS(=O)(=O)c2ccc(-c3cc(C(F)(F)F)on3)s2)c1 | 16% | u | -17% | x | 0% | u
Cn1ccc2c(-c3ccccc3F)cc3c(c21)C1CCC3C1 (centres undefined) | x | -12% | x | -10% | x | -7%
Cc1ccc(S(=O)(=O)NCc2cn3ccccc3n2)c(C)c1 | 0% | -7% | 1% | -3% | 2% | 3%
Cc1cccc(N2CCN(C(=O)c3cc(S(=O)(=O)N4CCOCC4)cn3C)CC2C)c1 (centres undefined) | 11% | -26% | 0% | -4% | 2% | u
C=CCn1c(SCc2ccc(C(=O)O)cc2)nc2sc(C)c(C)c2c1=O | u | -9% | -4% | u | 1% | -11%
CC(C)=CCC[C@H](C)C[C@@H]1Cc2[nH]c(=S)[nH]c(=O)c2[C@@H](c2ccc(F)cc2)O1 | x | 26µM* | x | -3% | x | u
CC1C(=O)Nc2ccc(S(=O)(=O)N3CCCCCC3)cc21 (centres undefined) | 0% | -5% | 28% | -4% | 0%[56.1 µM] | -10%
CCC(=O)NC(=S)Nc1ccc(NC(=S)NC(=O)c2ccccc2)cc1 | -2% | 18µM* | -13% | -6% | 5% | u
SMILES | VDR inhibitor | TDP1 cell noCPT | KAT2A inh | PLK1 PBD block | TDP1 inh | TDP1 cell CPT
O=C1NN(c2ccc(Br)cc2)C(=O)/C1=C\c1ccc(O)cc1O | -2% | -10% | -19% | 30µM* | x | 7%
CN(C)c1ccc(/C=C/c2cnnc3ccccc23)cc1 | x | 6.3µM* | x | x | x | 7.1µM*
O=[N+]([O-])c1cc(/C=N/O)ccc1Oc1ccccc1Cl | -2% | -13% | -9% | -3% | 0% | 3%
CCOC(=O)c1c(Nc2ccc(OC)cc2)nnc(-c2ccccc2)c1-c1ccccc1 | -8% | 23µM* | -2% | x | x | 23µM*
CCCCOCCCn1c(-c2ccco2)nc2nc3ccccc3nc21 | 1% | 21µM* | -24% | -8% | 7% | u
COc1ccc(N2CCN(C(=O)c3ccc4c(=O)n(CCc5ccc(OC)c(OC)c5)c(=O)[nH]c4c3)CC2)cc1 | -3% | 16µM* | 2% | -3% | 8% | 15µM*
COc1cc2[nH]c(=O)n(CCCC(=O)N3CC=C(c4ccccc4)CC3)c(=O)c2cc1OC | -21% | 21µM* | u | -14% | 5% | u
CCCCCCN1C=CC(=C2C(=O)c3ccccc3C2=O)C=C1 | -5% | u | -3% | -5% | 4% | u
O=C(CSc1n[nH]c(-c2cccnc2)n1)Nc1ccccc1C(F)(F)F | -6% | -2% | -1% | 1% | 3% | -12%
CC(C)c1cc(N2CCN(C(=O)c3ccco3)CC2)n2c(nc3ccccc32)c1C#N | -4% | 21µM* | -5% | -10% | 4% | 15µM*
O=C(c1cccs1)N1C[C@H](n2cc(C3CC3)nn2)[C@@H](O)C[C@@H]1c1ccc(Cl)cc1 | x | u | x | -8% | x | -29%
COc1ccc(CN2CC[C@H]3C=CC[C@@H](C(=O)NC4CCCCC4)[C@H]3C2=O)cc1OC | x | -21% | x | x | x | -23%
COc1ccc(OC)c(NC(=O)CCN2C(=O)c3ccccc3C2=O)c1 | 21% | 9% | -3% | 4% | x | 4%
CC(C)Oc1ccc(CCNC(=O)CC2C(=O)NCCN2C)cc1 (centres undefined) | -8% | u | -2% | 3% | x | -7%
